Assay results taken from PubChem BioAssay.
Several values for one entry are separate records, joined by “and”; a condition that tells them apart may be missing. Equal values may be shown once. For part of these data: Potency and affinity values are given separately. Where a structure was tested more than once in an assay, its records may differ in their call. Activity calls are given as the source filed them. A call without a number means that no potency is given here. Unless noted, the rule behind the calls is not given here.

Experiments:
[1] = antimalarial activity against Dd2 strain (AID 2302;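 active = growth inhibition above 50% at the single 2 µM test dose, taken to imply half-maximal potency below 2 µM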); conditions: P. falciparum Dd2 in RBCs, LDH growth readout, 72 h; at 2 µM; stronger effect = higher value
[2] = human hepatoma cell viability loss – ATP luminescence, cytotoxicity control for P. falciparum antimalarial project, primary screen (AID 2303;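 active = inhibition above 50%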); conditions: HepG2 viability, 24-48 h, at 10 µM, stronger effect = higher value
[3] = molecular target: L-lactate dehydrogenase (Plasmodium falciparum (isolate CDC / Honduras)) (UniProt Q27743); experiment: PfLDH activity inhibition – cell lysate, 3D7 strain, counter-screen for P. falciparum growth inhibition project (AID 2304); conditions: P. falciparum 3D7 crude extract, LDH APAD/NBT absorbance; at 2 µM; stronger effect = higher value
[4] = inhibition of 3D7 malaria parasite growth – strain 3D7 (AID 2306); conditions: P. falciparum 3D7 erythrocytic growth, LDH absorbance, 72 h; at 2 µM; stronger effect = higher value
[5] = molecular target: Calcium-dependent protein kinase 1 (Plasmodium falciparum (isolate 3D7)) (UniProt P62344); experiment: PfCDPK1 kinase inhibitors, biochemical, TCAMS library (AID 1159585; cut-off not given, nearly all actives have IC50 up to about 0.98 µM;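 note: inhibitors leave more ATP so luminescence rises with inhibition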); conditions: recombinant PfCDPK1, Kinase-Glo ATP depletion luminescence
[6] = molecular target: Plasmodium falciparum protein kinase 6 (PK6, PF3D7_1337100) (UniProt Q8IDW1); experiment: PfPK6 kinase inhibitors, biochemical, TCAMS library (AID 1159586); conditions: recombinant PfPK6, Kinase-Glo ATP depletion luminescence
[7] = molecular target: Protein kinase 7 (PK7), Plasmodium falciparum 3D7 (PF3D7_0213400) (UniProt Q7YTF7); experiment: inhibition of Plasmodium PK7 catalytic activity – biochemical, TCAMS antimalarial set, Kinase-Glo luminescence (AID 1159587); conditions: recombinant PfPK7, Kinase-Glo ATP depletion luminescence
[8] = molecular target: Calcium-dependent protein kinase 4 (Plasmodium falciparum (isolate 3D7)) (UniProt Q8IBS5); experiment: PfCDPK4 kinase inhibitors, biochemical, TCAMS library (AID 1159588; cut-off not given, nearly all actives have IC50 up to about 0.91 µM); conditions: recombinant PfCDPK4, Kinase-Glo ATP depletion luminescence
Chain of Calcium-dependent protein kinase 4 (Plasmodium falciparum (isolate 3D7)) (Q8IBS5 whole entry, looked up): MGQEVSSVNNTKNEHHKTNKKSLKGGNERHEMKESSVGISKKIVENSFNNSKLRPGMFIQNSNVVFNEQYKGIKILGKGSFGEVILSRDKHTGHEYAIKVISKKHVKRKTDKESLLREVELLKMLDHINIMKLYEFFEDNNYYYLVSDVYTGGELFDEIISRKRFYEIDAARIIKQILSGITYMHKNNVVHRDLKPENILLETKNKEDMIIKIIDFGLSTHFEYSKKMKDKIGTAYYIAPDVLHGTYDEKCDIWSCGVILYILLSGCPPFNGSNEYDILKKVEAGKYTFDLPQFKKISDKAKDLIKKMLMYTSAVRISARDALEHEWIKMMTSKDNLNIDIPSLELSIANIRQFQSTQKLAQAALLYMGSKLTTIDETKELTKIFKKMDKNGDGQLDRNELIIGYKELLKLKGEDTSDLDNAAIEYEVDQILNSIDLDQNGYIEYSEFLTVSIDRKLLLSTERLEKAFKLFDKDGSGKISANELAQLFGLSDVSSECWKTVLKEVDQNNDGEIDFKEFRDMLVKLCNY

Chain of Calcium-dependent protein kinase 1 (Plasmodium falciparum (isolate 3D7)) (P62344 whole entry, looked up): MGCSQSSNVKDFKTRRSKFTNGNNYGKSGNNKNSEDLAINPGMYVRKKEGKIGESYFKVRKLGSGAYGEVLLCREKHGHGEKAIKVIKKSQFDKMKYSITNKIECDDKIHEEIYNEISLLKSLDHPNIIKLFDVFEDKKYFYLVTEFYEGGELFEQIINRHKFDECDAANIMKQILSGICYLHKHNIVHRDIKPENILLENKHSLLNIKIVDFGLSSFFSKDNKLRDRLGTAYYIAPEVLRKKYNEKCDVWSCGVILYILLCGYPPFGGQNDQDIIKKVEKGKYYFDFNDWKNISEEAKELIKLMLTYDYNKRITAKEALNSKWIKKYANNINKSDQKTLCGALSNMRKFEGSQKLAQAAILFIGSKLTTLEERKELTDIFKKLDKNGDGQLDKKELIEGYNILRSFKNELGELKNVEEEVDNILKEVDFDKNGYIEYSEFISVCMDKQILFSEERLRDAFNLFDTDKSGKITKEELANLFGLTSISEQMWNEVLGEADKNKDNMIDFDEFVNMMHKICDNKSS
Chain of Protein kinase 7 (PK7), Plasmodium falciparum 3D7 (PF3D7_0213400) (Q7YTF7 1-343): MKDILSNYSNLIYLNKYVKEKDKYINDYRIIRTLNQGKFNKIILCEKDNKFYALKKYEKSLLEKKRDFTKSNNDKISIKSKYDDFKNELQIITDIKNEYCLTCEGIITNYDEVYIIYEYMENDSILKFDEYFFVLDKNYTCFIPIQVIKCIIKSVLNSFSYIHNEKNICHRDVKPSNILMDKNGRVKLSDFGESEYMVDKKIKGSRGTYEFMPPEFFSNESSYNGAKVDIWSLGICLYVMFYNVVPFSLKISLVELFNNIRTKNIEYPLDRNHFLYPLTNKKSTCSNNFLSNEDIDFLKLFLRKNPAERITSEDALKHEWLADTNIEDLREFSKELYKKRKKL
Chain of Plasmodium falciparum protein kinase 6 (PK6, PF3D7_1337100) (Q8IDW1 1-305): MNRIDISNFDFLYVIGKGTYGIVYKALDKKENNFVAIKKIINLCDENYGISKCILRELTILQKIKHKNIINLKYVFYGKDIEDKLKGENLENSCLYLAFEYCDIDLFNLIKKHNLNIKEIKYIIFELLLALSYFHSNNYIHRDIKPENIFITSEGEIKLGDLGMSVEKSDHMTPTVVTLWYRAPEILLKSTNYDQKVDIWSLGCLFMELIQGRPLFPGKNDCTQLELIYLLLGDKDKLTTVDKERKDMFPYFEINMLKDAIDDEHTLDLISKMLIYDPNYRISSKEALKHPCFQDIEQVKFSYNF
Chain of L-lactate dehydrogenase (Plasmodium falciparum (isolate CDC / Honduras)) (Q27743 whole entry, looked up): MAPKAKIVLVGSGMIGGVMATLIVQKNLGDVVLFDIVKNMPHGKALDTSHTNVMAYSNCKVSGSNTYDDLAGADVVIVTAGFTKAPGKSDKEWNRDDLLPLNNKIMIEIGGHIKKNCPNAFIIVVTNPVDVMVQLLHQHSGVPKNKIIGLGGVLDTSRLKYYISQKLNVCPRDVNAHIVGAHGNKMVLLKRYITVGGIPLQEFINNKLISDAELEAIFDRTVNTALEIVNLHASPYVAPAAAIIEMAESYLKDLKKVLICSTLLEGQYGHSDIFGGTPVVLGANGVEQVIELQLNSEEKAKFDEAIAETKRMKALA

Compound	growth inhibition [1]	inhibition [2]	inhibition [3]	growth inhibition [4]	outcome [5]	outcome [6]	outcome [7]	outcome [8]
Oc1ccc(CN2CCN(CCOC(c3ccccc3)c3ccccc3)CC2)cc1Cl	77% (active)	7% (inactive)	1% (inactive)	98% (active)	inactive	inactive	inactive	inactive
S=C(NCCc1ccc(Cl)cc1)NC1CCC(CN2CCC(c3c[nH]c4ccccc34)CC2)CC1 (configuration not stated)	34% (inactive) and 84% (active)	37% (inactive) and 42% (inactive)	-2% (inactive) and -8% (inactive)	100% (active) and 101% (active)	inactive	inactive	inactive	inactive
O=C(Nc1ccc(Oc2ccccc2)cc1)N1CCC(CN2CCC(c3c[nH]c4ccccc34)CC2)CC1	59% (active)	53% (active)	-1% (inactive)	100% (active)	inactive	inactive	inactive	inactive
Cc1c(C)c2c(c(C)c1O)CC[C@@](C)(C(=O)N1CCC(CN3CCC(c4c[nH]c5ccccc45)CC3)CC1)O2	90% (active)	21% (inactive)	3% (inactive)	98% (active)	inactive	inactive	inactive	inactive
N=c1c2c(n(Cc3ccc(Cl)cc3Cl)c3c1CCC3)CCCC2	73% (active)	-5% (inactive)	3% (inactive)	94% (active)	inactive	inactive	inactive	inactive
COc1cccc(C2(NC[C@@H](O)[C@H](Cc3ccccc3)NC(=O)c3ccccc3)CCCCC2)c1	67% (active)	14% (inactive)	-2% (inactive)	97% (active)	inactive	inactive	inactive	inactive
C#CCN1CCC2=C(C1)c1c(O)cc(C(C)CCCc3ccc(F)cc3)cc1OC2(C)C (configuration not stated)	90% (active)	1% (inactive)	5% (inactive)	98% (active)	inactive	inactive	inactive	inactive
CC[C@H]1CN2CC[C@@H]1C[C@H]2[C@H](O)c1cc(N2CCC(C)CC2)nc2ccc(OC)cc12	98% (active)	16% (inactive)	1% (inactive)	99% (active)	inactive	inactive	inactive	inactive
O=C(/C=C/c1cccs1)NC1CCC(CN2CCC(c3c[nH]c4ccccc34)CC2)CC1 (configuration not stated)	29% (inactive)	33% (inactive)	-1% (inactive)	82% (active)	inactive	inactive	inactive	inactive
COCCSc1ccc(CC(C)NCC(O)c2cccc(Cl)c2)cc1 (configuration not stated)	73% (active)	2% (inactive)	-1% (inactive)	97% (active)	inactive	inactive	inactive	inactive
CCN1CCC(N2CCC(n3c(C)nc4cc(C(F)(F)F)ccc43)CC2)CC1	16% (inactive)	6% (inactive)	1% (inactive)	93% (active)	inactive	inactive	inactive	inactive
Cc1nc(C)c(-c2ccc(Oc3ccc(OC(F)(F)F)cc3)cc2)c(OC(=O)N(CCNC(C)C)C(C)C)c1Br	97% (active)	35% (inactive)	-2% (inactive)	98% (active)	inactive	inactive	inactive	inactive
CNCCCCCCOc1ccc(CC(C)NCC(O)c2cccc(C(F)(F)F)c2)cc1 (configuration not stated)	79% (active)	99% (active)	3% (inactive)	101% (active)	inactive	inactive	inactive	inactive
NC(=O)c1ccc2[nH]cc(C3CCN(CC4CCC(NC(=O)/C=C/c5ccc(Cl)c(Cl)c5)CC4)CC3)c2c1 (configuration not stated)	26% (inactive) and 32% (inactive)	11% (inactive) and -1% (inactive)	5% (inactive) and -8% (inactive)	101% (active) and 100% (active)	inactive	inactive	inactive	inactive
CC[C@H]1CN2CC[C@H]1C[C@H]2[C@H](O)c1cc(N2CCCC(CO)C2)nc2ccc(OC)cc12 (some centres not stated)	99% (active)	11% (inactive)	2% (inactive)	100% (active)	inactive	inactive	inactive	inactive
CC[C@H]1CN2CC[C@@H]1C[C@@H]2[C@@H](O)c1cc(-c2ccc(F)cc2)nc2ccc(OC)cc12	64% (active)	18% (inactive)	-4% (inactive)	98% (active)	inactive	inactive	inactive	inactive
O=C(CCCCCc1ccccc1)NC1CCC(CN2CCC(c3c[nH]c4ccccc34)CC2)CC1 (configuration not stated)	5% (inactive)	34% (inactive)	-3% (inactive)	86% (active)	inactive	inactive	inactive	inactive
O=C(Nc1ccccc1OC(F)(F)F)NC1CCC(CN2CCC(c3c[nH]c4ccccc34)CC2)CC1 (configuration not stated)	60% (active) and 70% (active)	33% (inactive) and 35% (inactive)	6% (inactive) and 8% (inactive)	101% (active) and 99% (active)	inactive	inactive	inactive	inactive
CN1CC=C(c2c[nH]c3ccc(Sc4ccccc4)cc23)CC1	99% (active)	36% (inactive)	-2% (inactive)	98% (active)	inactive	inactive	inactive	inactive
CC[C@H]1CN2CC[C@@H]1C[C@H]2[C@H](O)c1cc(-c2ccccc2)nc2ccc(O)cc12	99% (active)	14% (inactive)	-2% (inactive)	99% (active)	inactive	inactive	inactive	inactive

Compound	growth inhibition [1]	inhibition [2]	inhibition [3]	growth inhibition [4]	outcome [5]	outcome [6]	outcome [7]	outcome [8]
CN1CC=C(c2csc3ccc(NC(=O)Nc4ccc(-c5ccncc5)c(Cl)c4)cc23)CC1	101% (active)	10% (inactive)	6% (inactive)	102% (active)	inactive	inactive	inactive	inactive
Cn1c(C2C[C@H]3CC[C@H](C2)N3CC2CCC(NC(=O)/C=C/c3ccc(Cl)c(Cl)c3)CC2)nc2ccccc21 (some centres not stated)	51% (active)	50% (active)	4% (inactive)	100% (active)	inactive	inactive	inactive	inactive
O=C(C=Cc1ccc(Br)cc1)NC1CCC(CN2CCC(c3c[nH]c4ccccc34)CC2)CC1 (configuration not stated)	98% (active)	71% (active)	-3% (inactive)	101% (active)	inactive	inactive	inactive	inactive
O=C(NC1CCC(CN2CCC(c3c[nH]c4ccccc34)CC2)CC1)c1cn(Cc2ccccc2)c2ccccc12 (configuration not stated)	48% (inactive)	84% (active)	-3% (inactive)	91% (active)	inactive	inactive	inactive	inactive
Cc1cc(NC(=O)[C@H](CC(C)C)Nc2ccc(C#N)c3ccccc23)ccc1F	88% (active)	35% (inactive)	3% (inactive)	95% (active)	inactive	inactive	inactive	inactive
Cc1[nH]c2ccccc2c1C1=CCN(C[C@H]2C[C@@H]2C(=O)c2ccccc2)CC1	88% (active)	18% (inactive)	-3% (inactive)	95% (active)	inactive	inactive	inactive	inactive
CCCC(=O)c1c(O)c2ccccc2oc1=O	1% (inactive)	11% (inactive)	-5% (inactive)	93% (active)	inactive	inactive	inactive	inactive
COC(=O)c1ccc(CC(C)NCC(O)c2cccc(C(F)(F)F)c2)cc1F (configuration not stated)	47% (inactive)	1% (inactive)	7% (inactive)	82% (active)	inactive	inactive	inactive	inactive
O=C(/C=C/c1ccc(Cl)c(Cl)c1)NC1CCC(CN2CCC(c3c[nH]c4cc(O)ccc34)CC2)CC1 (configuration not stated)	98% (active)	18% (inactive)	-10% (inactive)	100% (active)	inactive	inactive	inactive	inactive
COC(=O)c1ccc(CC(C)NCC(O)c2cccc(C(F)(F)F)c2)c(Cl)c1 (configuration not stated)	98% (active)	-10% (inactive)	1% (inactive)	99% (active)	inactive	inactive	inactive	inactive
c1ccc2c(NCCCCCCNc3c4c(nc5ccccc35)CCCC4)c3c(nc2c1)CCCC3	51% (active)	90% (active)	3% (inactive)	100% (active)	inactive	inactive	inactive	inactive
COc1ccc(CCNCc2ccc3nc(N)cc(C)c3c2)cc1	86% (active)	23% (inactive)	-5% (inactive)	100% (active)	inactive	inactive	inactive	inactive
CC[C@H]1CN2CC[C@@H]1C[C@H]2[C@H](O)c1cc(N2CCC(O)(c3ccccc3)CC2)nc2ccc(OC)cc12	98% (active)	14% (inactive)	-2% (inactive)	101% (active)	inactive	inactive	inactive	inactive
COc1cccc(CN2CCC(CCOC(c3ccccc3)c3ccccc3)CC2)c1O	99% (active)	33% (inactive)	3% (inactive)	97% (active)	inactive	inactive	inactive	inactive
CC(=O)Nc1ccc(CN2CCC(N(C)c3cc(NC(=O)c4cccs4)ccn3)CC2)cc1	43% (inactive)	-1% (inactive)	2% (inactive)	101% (active)	inactive	inactive	inactive	inactive
O=C(Nc1ccc(CN2CCC(c3c[nH]c4ccc(O)cc34)CC2)cc1)c1ccc(-c2ccccc2)cc1	100% (active)	33% (inactive)	1% (inactive)	100% (active)	inactive	inactive	inactive	inactive
CN1CC=C(c2c[nH]c3ccc(Oc4ccccc4)cc23)CC1	98% (active)	40% (inactive)	-7% (inactive)	98% (active)	inactive	inactive	inactive	inactive
Cc1ccc(C2(O)C[C@H]3CC[C@@H](C2)N3C)cc1 (some centres not stated)	16% (inactive)	-6% (inactive)	-4% (inactive)	92% (active)	inactive	inactive	inactive	inactive
O=C(/C=C/c1ccc(Cl)c(Cl)c1)NC1CCC(CN2CCC(c3c[nH]c4ccc(O)cc34)CC2)CC1 (configuration not stated)	99% (active) and 101% (active)	38% (inactive) and 35% (inactive)	-1% (inactive) and 6% (inactive)	100% (active) and 101% (active)	inactive	inactive	inactive	inactive
